Assay outcomes: PubChem BioAssay, National Center for Advancing Translational Sciences (NCATS)
NPR1 antag – blocks ANP-stimulated signaling of human Npr1 receptor; P16066; HEK293 hNpr1 GloSensor cGMP, ANP-stimulated luminescence; Potency, µM (series often up to 46.3 µM), inactives show top-dose activity change, negative = inhibition, actives largely listed as inhibitors; 76,000 compounds, 1.6% hits; AID 1347048; calls by dose curve; also: nearly all actives have a fitted effect of over 60% in size
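Compound pre-incubated 30 min at room temperature on GloSensor-loaded HEK293 cells stably carrying hNpr1 and the pGS-40F cGMP biosensor. Stimulation uses hNppA at 0.1 nM final; luminescence is taken at baseline and 20 min post-agonist.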
GPT2 inhibitor – inhibitors of human GPT2 alanine aminotransferase; AID 1671188; Potency, µM (top dose mostly 57.7 µM), for inactives: top-dose activity change, negative = inhibition, most hits filed as inhibitors; Q8TD30; Recombinant GPT2, coupled pyruvate oxidase/HRP Amplex Red fluorescence; 100,000 compounds, 0.25% hits; also: nearly all actives have a fitted effect of over 60% in size
Target sequence (Q8TD30 whole entry, looked up): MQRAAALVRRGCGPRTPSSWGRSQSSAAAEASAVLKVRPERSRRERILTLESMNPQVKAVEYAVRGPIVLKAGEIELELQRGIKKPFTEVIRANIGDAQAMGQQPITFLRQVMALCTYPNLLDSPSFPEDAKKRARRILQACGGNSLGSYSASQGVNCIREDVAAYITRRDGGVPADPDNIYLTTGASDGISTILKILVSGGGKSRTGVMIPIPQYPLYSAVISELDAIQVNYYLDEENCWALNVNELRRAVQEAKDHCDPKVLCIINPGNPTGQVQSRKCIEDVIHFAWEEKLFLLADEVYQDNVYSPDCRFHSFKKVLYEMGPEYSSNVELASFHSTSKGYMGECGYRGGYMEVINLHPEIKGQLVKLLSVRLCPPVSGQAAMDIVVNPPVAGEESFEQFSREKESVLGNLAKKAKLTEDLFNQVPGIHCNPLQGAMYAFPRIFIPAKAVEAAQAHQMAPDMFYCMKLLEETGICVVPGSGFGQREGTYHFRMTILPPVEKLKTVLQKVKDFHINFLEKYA
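Inhibition is scored from Amplex Red fluorescence generated when pyruvate oxidase and HRP act on pyruvate released by GPT2. Reactions contain 10ng/uL enzyme, 250uM a-KG and 2mM L-alanine and run 30 min at room temperature.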
3T3 cytotox – kills NIH 3T3 cells; NIH 3T3 viability, CellTiter-Glo ATP luminescence, 48-72 h; Potency, µM (doses to about 96.7 µM), for inactives: at the top dose activity change, negative = cytotoxicity, actives largely listed as inhibitors; 94,000 compounds, 4.3% hits; AID 1345082; also: nearly all actives have a fitted effect of over 55% in size
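Cytotoxicity was measured by CellTiter-Glo ATP luminescence after 48 or 72 h compound exposure at 37 °C. Mouse NIH 3T3 fibroblasts were seeded at 400 cells/well and dosed by 23 nL pin transfer.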
Luciferase inh – Photinus pyralis luciferase inhibition. 76,000 compounds, 2.5% hits. purified P. pyralis luciferase, luminescence, biochemical. P08659. AID 1347043. Potency, µM (doses to about 115 µM), hits mostly inhibitors; also: nearly all actives have a fitted effect of over 65% in size
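FLuc 10nM, D-luciferin 10uM, ATP 10uM, Mg acetate 10mM, Tris acetate pH 7.5, Tween/BSA; cpd qHTS; enzyme added last; CCD luminescence.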
HEK cytotox – cytotoxic compounds in HEK 293 cells; HEK 293 viability, ATP luminescence (CellTiter-Glo), 48-72 h; Potency, µM (series often up to 115 µM), without a hit: top-dose activity change, negative = cytotoxicity, most hits filed as inhibitors; 94,000 compounds, 6.6% hits; AID 1345083; also: nearly all actives have a fitted effect of over 60% in size
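HEK 293 cells at 250 cells/well were exposed to compounds by pintool transfer for 48 or 72 hr at 37 degree Celsius, 5% CO2. Viability was read as ATP-coupled luminescence with CellTiter-Glo after 10 min at room temperature.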
* = called active by the depositor; i = inactive; ? = inconclusive; · = not tested or not shown; ! = not confirmed by another sample; [ ] = another dose, or the depositor's remark. An excerpt weighted towards active compounds, which were near 10% of everything screened. Unless noted, calls follow the shape of the dose curve; as a rule, active = well fitted curve in the direction sought with a large enough effect; inconclusive = small, poorly fitted or top-dose-only effect, or another doubt; inactive = no such curve, though single readings can be large; an effect the other way counts as inactive or inconclusive. % is scaled to controls: 0 for no effect and ±100 for the full control effect; potency is read from the fitted curve at half-maximal effect.

SMILES | NPR1 antag | GPT2 inhibitor | 3T3 cytotox | Luciferase inh | HEK cytotox
N#Cc1cccc(-c2ccnc(N[C@H]3CO[C@H]4[C@@H]3OC[C@H]4OC(=O)Nc3cccc4ccccc34)n2)c1 | -29% | ? | ? | i | 22µM*
CC(C)(C)c1ccnc(N[C@H]2CO[C@H]3[C@@H]2OC[C@@H]3NC(=O)NCc2ccccc2)n1 | -23%[70.6 µM] | ? | ? | i | 89µM*
O=C(NCc1ccccc1)c1nc2sccn2c1-c1ccc(C(F)(F)F)cc1 | · | -12% | ? | · | 40µM*
O=C(c1cc(F)ccc1F)N1CCN(C(=O)c2nnn3c2COC(c2ccc(Cl)cc2)C3)CC1 (centres undefined) | ? | 3% | -25% | i | 35µM*
Cc1ncc(CN2CCCC2C(=O)Nc2ccc(-c3cccc(F)c3)cc2)n1C (centres undefined) | 16% | i | ? | i | 20µM*
OCc1ccc(CN2C[C@H](O)C[C@H]2c2nc(-c3ccc(F)cc3)no2)o1 | 5%[70.6 µM] | i | i | 45µM* | 1%[172 µM]
Cc1cc(Cl)ccc1NC(=O)CCn1ccn2nc3c(c2c1=O)CCCC3 | 0% | i | ? | i | ?
Cc1nc(CN2C(=O)OC3(CCN(C(=O)c4cccc(C#N)c4)CC3)C2(C)c2ccccc2)cs1 (centres undefined) | 2% | -5% | ? | i | -2%
COc1ccc2c(c1)c(CN1CCOCCNC(=O)CC1)cn2C | -3% | i | ? | i | ?
CC1=C[C@@H](CNCc2ccccc2F)[C@H](C(C)C)C[C@H]1Cc1nc2c(C)cccc2[nH]1 | ? | 2%[88.5 µM] | 28µM* | i | 25µM*
CCOC(=O)C[C@@H]1C[C@@H](C(C)C)[C@H](CNS(=O)(=O)c2ccc(OC)cc2)C=C1C | -16%[70.6 µM] | 0%[88.5 µM] | ? | i | 40µM*
O=C(CCCc1ccccc1)N1CCC(C2CCNC2)CC1 (centres undefined) | 1% | i | 1% | 35µM* | -19%
c1cc(Cn2ccc3c(N4CCOCC4)nc(-c4ccc5cn[nH]c5c4)cc32)ccn1 | -21%[70.6 µM] | i | 25µM* | i | 40µM*
CCN(C(=O)CN1C(=O)NC2(CCC(C)CC2)C1=O)c1cccc(C)c1 (centres undefined) | 3% | 4% | -25% | i | -26%
COc1ccc2[nH]c3c(c2c1)CCNC31CCN(C(=O)c2sccc2C)CC1 | ? | 4% | -31% | i | ?
Cn1c(CN2CCCCC2)nnc1C1CCCN(C(=O)c2cocn2)C1 (centres undefined) | -2% | i[11.5 µM] | -1% | i | 5%
COC(=O)[C@H](Cc1ccc(OC)cc1)NC(=O)[C@H]1CN(S(=O)(=O)c2ccccc2)CCN1C(=O)c1cccs1 | 3% | 1% | ? | i | 79µM*
CNC(=O)CCn1ncc2cc(OC3CCc4cccc(-c5ccncc5)c43)ccc21 (centres undefined) | 3%[70.6 µM] | 1%[88.5 µM] | ? | i | 100µM*
Cc1cc(=O)n(CC(=O)Nc2ccccc2C)c(-c2ccc(Cl)cc2)n1 | -3% | -17% | 35µM* | i | ?
O=C(Cc1cccc(Cl)c1)NC1CCN(C(=O)c2ccc(-c3cccs3)cc2)CC1 | · | -11% | ? | · | ?
COc1ccccc1C(=O)N1CCC(C(=O)N2CCC(c3ccccc3)CC2)CC1 | · | 3% | ? | · | ?
CCN1c2cc(C(=O)Nc3ccc(F)c(F)c3)ccc2C(=O)N2CCCCC21 (centres undefined) | 0% | 4% | ? | i | 40µM*
CN(c1cc(=O)c2ccnc(-c3cccc(C(F)(F)F)c3)c2o1)C1CCOCC1 | -1%[70.6 µM] | i | 13µM* | i | -19%[172 µM]
CCN(CC)Cc1nc(C2(O)CCN(Cc3ccccc3O)CC2)cs1 | 2%[70.6 µM] | -8%[88.5 µM] | ? | i | -24%[172 µM]
CCOc1ccc(-c2cc3c(=O)n(CCNC(=O)C4(c5ccccc5)CC4)ccn3n2)cc1 | 0% | -11% | i | 25µM* | i
COc1ccccc1-c1cccc(CN2CCCC(C(=O)NC3CCCC3)C2)c1 (centres undefined) | · | ? | 35µM*! | · | 35µM*!
